# A selection: hits, their analogues and other compounds. The true share with any hit is near 10%.
# Six1-Eya2 blk – inhibitors of human Six1/Eya2 interaction | Q15475+O00167 | AlphaScreen GST-Six1/His-Eya2 binding, biochemical; stronger effect = lower value | activity change, % (no concentration beside the values) | hit rate 0.56% among 360,000 | AID 651725; in the data active means activity change below about -65%; inconclusive means mostly about -30% to -63%; further: on the % scale 0 is the no-effect control and ±100 the full control effect
#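 GST-Six1 + His-Eya2 (5X stock: 250/500 nM); Tris pH 8.0, 300 mM NaCl, 0.05% BSA, 0.02% Tween 20; GSH donor/Ni acceptor beads; 1 h 37 °C dark; AlphaScreen readout.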
# CtBP-E1A blk – blocks the CtBP interaction with E1A; activity change, % (no concentration beside the values); AlphaScreen GST-E1A/His-CtBP binding, 1536-well; stronger effect = lower value; hit rate 0.49% among 340,000; in the data active means activity change below about -65%; inconclusive means mostly about -30% to -63%; further: on the % scale 0 is the no-effect control and ±100 the full control effect
#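 GST-E1A and His-tagged CtBP (125 nM each as 5X stock) were preincubated with pin-transferred compound for 2 h at 37 °C in the dark, then glutathione donor and nickel acceptor beads were added for 1 h before AlphaScreen reading.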
# G9a block – blocks human histone lysine methyltransferase G9a; Q96KQ7; G9a H3K9 monomethylation, AlphaScreen, 2 h; Potency, µM (titrated, usually from 102 µM), for the others: at the highest dose activity, negative = inhibition, actives largely listed as inhibitors; AID 504332; hit rate 8.8% among 350,000; further: potency means the concentration at half of the fitted maximal effect; on the % scale 0 is the no-effect control and ±100 the full control effect; nearly all actives have a fitted effect of over 75% in size
# Target sequence (Q96KQ7 913-1193 limits assumed): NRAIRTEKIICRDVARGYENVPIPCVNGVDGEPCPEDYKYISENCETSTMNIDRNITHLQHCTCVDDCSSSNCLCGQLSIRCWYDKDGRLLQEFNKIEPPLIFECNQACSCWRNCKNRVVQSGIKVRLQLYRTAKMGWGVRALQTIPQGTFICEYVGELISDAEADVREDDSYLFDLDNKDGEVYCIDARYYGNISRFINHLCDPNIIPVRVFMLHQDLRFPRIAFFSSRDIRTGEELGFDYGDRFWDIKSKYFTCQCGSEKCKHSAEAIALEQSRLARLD
#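 AlphaScreen read-out: biotin-H3K9 peptide (500 nM) methylation by 20 nM enzyme with 20 uM SAM, 2 h at room temperature after 15 min compound preincubation; anti-monomethyl H3K9 antibody plus donor/acceptor beads, 10 min dark.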
# BAZ2B block – inhibitors of human BAZ2B bromodomain; Potency, µM (series often up to 114 µM), for the others: at the top dose activity change, negative = inhibition, actives largely listed as inhibitors; hit rate 4.4% among 360,000; AlphaScreen BAZ2B-H3K14Ac peptide displacement; AID 504333; Q9UIF8; further: potency means the concentration at half of the fitted maximal effect; on the % scale 0 is the no-effect control and ±100 the full control effect; nearly all actives have a fitted effect of over 60% in size
#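 Protein-peptide AlphaScreen: BAZ2B 50 nM, b-H3K14Ac 50 nM, 1x PBS pH 7.4 + 0.01% Tween-20. Preincubation 30 min RT; cpd 30 min RT (top 110 uM); beads 20 min RT, light-protected.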
# JMJD2A Tudor – JMJD2A Tudor domain (human) inhibition. hit rate 4.4% among 390,000. AID 504339. AlphaScreen JMJD2A-Tudor / H3K4me3 peptide binding. Potency, µM (titrated, usually from 114 µM), inactives show at the highest dose activity change, negative = inhibition, usual class: inhibitors; further: potency means the concentration at half of the fitted maximal effect; on the % scale 0 is the no-effect control and ±100 the full control effect; nearly all actives have a fitted effect of over 50% in size
# HP1b chromo inh – inhibitors of HP1-beta chromodomain binding to methylated histone tails; P83916; AlphaScreen HP1-beta / biotin-H3K9me3 peptide binding; Potency, µM (top dose mostly 114 µM), without a hit: at the top dose activity change, negative = inhibition, actives largely listed as inhibitors; hit rate 0.56% among 390,000; AID 540317; further: potency means the concentration at half of the fitted maximal effect; nearly all actives have a fitted effect of over 70% in size
# Target sequence (P83916 whole entry, looked up): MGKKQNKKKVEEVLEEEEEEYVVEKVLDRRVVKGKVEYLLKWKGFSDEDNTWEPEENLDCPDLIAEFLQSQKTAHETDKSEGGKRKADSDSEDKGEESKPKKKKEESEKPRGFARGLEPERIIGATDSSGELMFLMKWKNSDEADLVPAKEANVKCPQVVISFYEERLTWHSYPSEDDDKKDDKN
#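 Compound inhibition of the preformed complex between 50 nM HP1-beta and 50 nM biotinylated H3K9me3 peptide was read by AlphaScreen. Buffer was PBS pH 7.4 with 0.01% Tween-20. Incubations ran 30 min at room temperature, with 10 ug/mL donor/acceptor beads.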
# * = called active by the depositor; ? = inconclusive; · = no result shown; [ ] = another dose, or the depositor's remark. Unless noted, the call rests on the fitted dose curve; in most records, active means well fitted inhibition curve with a large enough effect; inconclusive means small, poorly fitted or top-dose-only effect; inactive means no such curve, though single readings can be large or run the other way.
SMILES,Six1-Eya2 blk,CtBP-E1A blk,G9a block,BAZ2B block,JMJD2A Tudor,HP1b chromo inh
Cc1ccc(NC(=O)CCc2c(C)nc3c(-c4ccccc4)c(C)nn3c2C)c(C)c1,·,·,-3%[59 µM],-5%,1%,41%
COC(=O)c1c(NC(=O)c2ccc(S(=O)(=O)N3CCCCC3C)cc2)sc2c1CCN(C(C)C)C2 (centres undefined),·,·,-18%[59 µM],0%,-30%,71%
O=C1C2C3CCC(C3)C2C(=O)N1Cc1ccco1 (centres undefined),5,10,-3%[59 µM],-16%,-10%,43%
Cc1ccc(NC(=O)CN(C)C(=O)Cc2c[nH]c3ccccc23)cc1,-3,5,·,·,-12%,6%
NNc1nccc(Nc2ccccc2C(=O)O)n1,-90*,-67*,?,25µM*,?,-22%
CC(C)(C)c1ccc(C(=O)Oc2ccc3c(c2)OCC3=O)cc1,-2,-1,50µM*,6%,5%,35%
CC(OC(=O)CCc1nc2ccccc2[nH]c1=O)c1ccccc1 (centres undefined),15,10,5%,-11%,-24%,0%
CCc1ccc(C(=O)/C=C/c2ccc([N+](=O)[O-])o2)cc1,-23,-10,32µM*,?,?,?
CCOc1ccc(Nc2nc(Cc3nnc(SCC(=O)NC4CCCCC4)n3C)cs2)cc1,-5,-8,-8%[12.7 µM],50µM*,56µM*,-1%
O=S(=O)(NCc1ccc(F)cc1)c1ccc2[nH]c3c(c2c1)CCCC3,·,·,8.9µM*,?,?,-11%
O=C(O)c1cc([N+](=O)[O-])c(NCc2cccnc2)c([N+](=O)[O-])c1,6,0,45µM*,?,2%,8%
N#Cc1cccc(S(=O)(=O)N2CCN(c3nc(-c4cccs4)nc4ccccc34)CC2)c1,·,·,·,·,-10%,30%
COc1ccc(N2CCN(C(=O)COc3cccc4ccccc34)CC2)cc1,?,?,·,11µM*,32µM*,?
CCOC(CCn1c(SCC(=O)Nc2cc(C)on2)nc2ccccc2c1=O)OCC,7,·,-12%,-4%,-5%,16%
COc1ccccc1OCCCOc1cccc(/C=C2\SC(=O)NC2=O)c1,0,-11,-1%[0.501 µM],79µM*,22µM*,-2%
Cc1cc(C(=O)C(C)Cl)c(C)n1Cc1ccco1 (centres undefined),-17,8,?,?,50µM*,?
CCN(CC)CCNC(=S)Nc1ccc2nc(N3CCN(CC)CC3)cc(C)c2c1,-4,-6,45µM*,-11%,-20%,-7%
COc1ccc(CN2C(=O)c3cccnc3C2=O)cc1S(=O)(=O)NCc1ccc(C)cc1,4,·,-24%,79µM*,-14%,52%
Cc1cc(C)c2nc(N(CCCN(C)C)C(=O)c3ccc(S(=O)(=O)N4CC(C)OC(C)C4)cc3)sc2c1 (centres undefined),5,-1,?,2%,-9%,16%
N#Cc1c(NC(=S)NC(=O)c2ccccc2)sc2c1CCN(CCc1ccccc1)C2,·,·,40µM*,-12%,·,·
S=c1[nH]nc(COc2ccccc2)n1/N=C/c1ccccn1,3,7,?,13%,4µM*,-13%
CNc1nc(-c2ccc3c(c2)CCN3C(=O)c2ccccc2C)cs1,-17,-1,22µM*,50µM*,?,?
CCCN(CCC)CCCNC(=O)Cn1ncn2c(cc3sc(CC)cc32)c1=O,·,·,-20%[59 µM],-2%,1%,13%
COc1cc(/C=C(\C#N)C(=O)NCCc2ccccc2)cc(OC)c1O,-6,-11,32µM*,-8%,-15%,4%
CC(C)n1nc(C(=O)Nc2nc3ccccc3[nH]2)c2ccccc2c1=O,-15,-21,-33%,?,?,10%
SMILES,Six1-Eya2 blk,CtBP-E1A blk,G9a block,BAZ2B block,JMJD2A Tudor,HP1b chromo inh
CC(Nn1cnnc1)c1cc(Cl)ccc1O (centres undefined),-1,-1,-4%,-13%,-10%,29%
CC1CCc2nc3ccc(S(=O)(=O)N4CCC(C(=O)NCc5ccccc5Cl)CC4)cc3c(C(=O)O)c2C1 (centres undefined),-73*,-66*,?,-24%,-19%,34%
Cc1ccc(C)c(C(O)c2ncc(-c3ccc(Cl)cc3)[nH]2)c1 (centres undefined),-11,-12,·,·,·,·
Cc1ccc(C(=O)/C=C/c2ccccc2[N+](=O)[O-])cc1,1,4,?,?,?,?
C=CCOc1ccc(/C=C2\SC(=Nc3cccnc3)NC2=O)cc1,-7,-5,·,-28%,-17%,28%
Cc1nn(-c2ccccc2)c2c1cc1c(=O)n(C)c(=O)nc-1n2-c1cccc(Cl)c1,·,·,8%[59 µM],·,8%,69%
COc1ccc(CCNC(=O)COc2ncnc3cc([N+](=O)[O-])ccc23)cc1,-4,-17,12%,0%,-11%,36%
CCCCn1nnnc1C(c1cc2ccccc2o1)N1CCN(c2ncccc2C#N)CC1 (centres undefined),-2,1,·,·,·,·
CCOC(=O)[C@]12CCCC=C1N(CCC1=CCCCC1)C(=O)[C@H](CC(=O)N1CCC(c3ccccc3)CC1)C2,-3,-2,·,·,·,·
CC(C)=CCN1CCN(Cc2cccnc2)CC1CCO (centres undefined),6,0,19%,-12%,-5%,11%
COc1ccc(C2C(C(=O)c3sc(C)nc3C)=C(O)C(=O)N2CCN(C)C)cc1 (centres undefined),3,0,-7%[12.7 µM],11%,15%,29%
COc1ccc(Cn2c(O)c(C=Nc3ccc(OC)cc3)c3ccccc3c2=O)cc1,5,4,-10%[59 µM],-30%,-31%,2%
Cc1ccnc2nc(C(=O)OCC(=O)c3ccc(NC(=O)CC(C)C)cc3)nn12,4,0,·,·,?,-21%
CC(C(=O)NC1C=CS(=O)(=O)C1)N1C(=O)/C(=C\c2ccccc2)SC1=S (centres undefined),-2,·,·,?,1%,20%
COc1cc(/C=N/Nc2nc(-c3ccc(S(=O)(=O)N(C)C)cc3)cs2)ccc1O,-6,-2,14µM*,-33%,-24%,1%
N#CC1(NC(=O)CN2C(=O)NC(c3ccccc3)(c3ccccc3)C2=O)CCCC1,-1,5,-10%[2.33 µM],2%,5%,23%
COc1cccc(-n2c(SCC(=O)O)nnc2-c2cccnc2)c1,2,11,56µM*,1%,-18%,31%
Cc1ncc(CO)c(/C=N/NC(=S)Nc2cccc(Cl)c2)c1O,-19,·,?,13µM*,56µM*,?
COc1ccc(C(CNC(=O)COc2ccc(Cl)c(C)c2)N2CCCCC2)cc1 (centres undefined),-12,·,12%,-26%,-8%,5%[57 µM]
CC(=O)NCc1ccc(S(=O)(=O)N/N=C/c2ccc(Br)cc2)cc1,-3,8,?,-2%,-6%,35%

# Screening results: PubChem, National Center for Advancing Translational Sciences (NCATS)
